From PubChem BioAssay (EPA / NIEHS)
Activity calls are given as the source filed them. The calls were made as follows: active = hit-call score of the fitted dose curve at least 0.9, where 1 is the maximum; inactive = score below 0.9.

Assays:
[1] = APR_HepG2_CellCycleArrest_24hr: Apredica 24-hour HepG2 Assay for Cell Cycle Arrest (AID 2282905); settings: imaging, actives raise or lower the signal;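 also: cell cycle arrest scored as ratio of 2N to 4N nuclear DNA content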
Procedure, shortened: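 Readout: Hoechst 33342 nuclear DNA content by high-content fluorescent imaging, six images/well, 20x. Human HepG2 liver cells, 24 hr compound exposure, 0.39–200 uM, final DMSO 0.5% v/v. Gain or loss fitted relative to DMSO baseline.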

[2] = APR_HepG2_CellLoss_24hr: Apredica 24-hour HepG2 Assay for Cell Loss (AID 2282908); settings: high-content imaging;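 as to AC50: fit in both directions so a hit may be cell loss or gain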
Procedure, shortened: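 Read-out: Hoechst 33342-stained nuclei counted by automated fluorescence imaging after formaldehyde fixation and Triton permeabilization. Ten concentrations, 0.39 to 200 uM, duplicate wells, 0.5% DMSO final. Gain or loss of signal fitted relative to DMSO baseline.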

[3] = APR_HepG2_MicrotubuleCSK_24hr: Apredica 24-hour HepG2 Assay for Microtubule CSK Stabilty (AID 2282909); settings: HepG2 microtubule cytoskeleton imaging, actives raise or lower the signal
Procedure, shortened: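 Read-out: alpha-tubulin immunofluorescence intensity by automated high-content imaging of fixed HepG2 cells after 24 h compound treatment. Ten concentrations, 0.39 to 200 uM, in duplicate; DMSO 0.5% v/v. Taxol positive control; DMSO-normalized bidirectional curve fitting.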

[4] = APR_HepG2_MitoMembPot_24hr: Apredica 24-hour HepG2 Assay for Mitochondrial Membrane Potential (AID 2282911); settings: imaging, actives raise or lower the signal
Procedure, shortened: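 Mitochondrial dye uptake (MitoTracker Red CMXRos, 250 nM, 30 min pre-fixation) in HepG2 after 24 hr compound exposure, 0.39–200 uM; ArrayScan images at 20x, activity fitted in both directions relative to DMSO.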

[5] = APR_HepG2_MitoMass_24hr: Apredica 24-hour HepG2 Assay for Mitochondrial Mass (AID 2282912); settings: high-content imaging, actives raise or lower the signal
Procedure, shortened: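 HepG2, 24 hr dosing, 10 concentrations 0.39–200 uM in duplicate, DMSO 0.5% final. MitoTracker Red CMXRos 250 nM, 30 min pre-fix; 3.7% formaldehyde fix. Imaging-based fluorescence intensity; gain/loss fit vs DMSO baseline.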

[6] = APR_HepG2_CellCycleArrest_72hr: Apredica 72-hour HepG2 Assay for Cell Cycle Arrest (AID 2282914); settings: high-content imaging, actives raise or lower the signal
Procedure, shortened: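 Using multiplexed high-content imaging, HepG2 nuclei stained with Hoechst 33342 (2 ug/mL) were analysed for DNA content after fixation and permeabilization. Treatment lasted 72 hr across 0.39–200 uM in duplicate with final DMSO 0.5% v/v; DMSO served as negative control.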

[7] = APR_HepG2_CellLoss_72hr: Apredica 72-hour HepG2 Assay for Cell Loss (AID 2282915); settings: high-content imaging
Procedure, shortened: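 HepG2 cells exposed 72 h to compound at 0.39–200 uM (10 concentrations, duplicate) in 0.5% DMSO. Fixed with 3.7% formaldehyde and Hoechst 33342-stained. Imaged at 20x; nuclear count gives cell number, fitted bidirectionally versus DMSO.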

[8] = APR_HepG2_NuclearSize_24hr: Apredica 24-hour HepG2 Assay for Nuclear Size (AID 2282907); settings: high-content imaging, actives raise or lower the signal
Procedure, shortened: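 Read-out: nuclear diameter from Hoechst 33342 (2 ug/mL) imaging of fixed HepG2 cells, 20x, six fields/well. Compounds ran at 0.39–200 uM for 24 hr, 0.5% DMSO final. Gain or loss was fitted bidirectionally relative to the DMSO baseline.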

[9] = APR_HepG2_MitoticArrest_24hr: Apredica 24-hour HepG2 Assay for Mitotic Arrest (AID 2282910); settings: high-content imaging, actives raise or lower the signal
Procedure, shortened: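 HepG2, 24 hr dosing, 0.39–200 uM, 0.5% DMSO final. Formaldehyde-fixed, Triton-permeabilised, anti-phospho-histone H3 plus Hoechst. ArrayScan imaging at 20x; bidirectional fit vs DMSO baseline.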

[10] = APR_HepG2_p53Act_24hr: Apredica 24-hour HepG2 Assay for p53 Activation (AID 2282913); settings: high-content imaging, actives raise or lower the signal;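 also: p53 protein immunofluorescence averaged per cell in HepG2 with Hoechst nuclei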
Procedure, shortened: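 Following 24 hr dosing of HepG2 at 0.39–200 uM, the cells undergo formaldehyde fixation, Triton permeabilization and multiplexed antibody labeling that includes p53 (Cy5). Signal from the imaging is referenced to DMSO solvent controls.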

Measured: AC50

CSc1ccc(Oc2ccc(S(N)(=O)=O)cc2CN(C)C)cc1C
active: [2] 131 µM | [4] 100 µM | [5] 100 µM | [7] 108 µM
inactive: [1] | [3] | [6]

O=C1c2c(O)cccc2Cc2cccc(O)c21
active: [4] 11.1 µM
not listed: [1] | [2]
inactive: all other assays above

Nc1nc(Cl)nc2c1ncn2[C@H]1C[C@H](O)[C@@H](CO)O1
active: [8] 0.0451 µM | [2] 0.0403 µM | [5] 0.243 µM | [10] 0.208 µM | [6] 0.0388 µM | [7] 0.162 µM
inactive: [3] | [9] | [4]

CS(=O)(=O)c1ccc([C@@H](C[C@H]2CCC(=O)C2)C(=O)Nc2cnccn2)cc1Cl
not listed: [1] | [9]
inactive: all other assays above

CN(C)CCCN1c2ccccc2Sc2ccc(Cl)cc21
inactive: [3] | [4]
active: [8] 129 µM | [9] 19.7 µM | [5] 31 µM | [10] 28.5 µM | [6] 102 µM | [7] 33.9 µM

CC(=O)OCC(COC(C)=O)OC(C)=O
not listed: [8] | [9] | [10]
inactive: all other assays above

CCc1nc(N)nc(N)c1-c1ccc(Cl)cc1
active: [6] 100 µM | [7] 80.2 µM
not listed: [8] | [9]
inactive: all other assays above

NC1CCCCC1
not listed: [1] | [10]
inactive: all other assays above

Cc1ccc(C(C)(C)C)c(O)c1
inactive: [1]
active: [8] 112 µM | [3] 113 µM | [4] 122 µM | [5] 107 µM | [10] 110 µM | [6] 110 µM | [7] 145 µM

C/C=C/c1ccc(OC)cc1
not listed: [1] | [10]
inactive: all other assays above

CC(C)OC(=O)C(C)(C)Oc1ccc(C(=O)c2ccc(Cl)cc2)cc1
inactive: [8] | [2] | [3] | [4] | [5]
active: [6] 100 µM | [7] 103 µM

CC(C)(O)c1ccc(CNC(=O)c2cccnc2Oc2ccc(F)cc2)cc1
not listed: [2] | [8]
inactive: all other assays above

CCCCOC(=O)CCCCC(=O)OCCCC
not listed: [1] | [10]
inactive: all other assays above

Oc1ccccc1O
active: [6] 36.4 µM | [7] 36.8 µM
not listed: [2] | [8]
inactive: all other assays above

O=C(O)c1cccnc1
not listed: [8] | [10]
inactive: all other assays above

O=Cc1ccccc1C=O
not listed: [2] | [9] | [10]
inactive: all other assays above

OCC(CO)n1cnc(-c2ccc(F)cc2)c1-c1ccnc(Oc2ccccc2)n1
not listed: [2] | [9]
inactive: all other assays above

COC(=O)CCC(=O)OC
not listed: [2] | [8] | [9]
inactive: all other assays above

Cc1ccc(-c2cc(C(F)(F)F)nn2-c2ccc(S(N)(=O)=O)cc2)cc1
active: [2] 66.7 µM | [5] 64 µM | [6] 28.6 µM | [7] 40.8 µM
inactive: [3] | [4]

CCCC[C@H]1CN(CC2CCOCC2)C(=O)OC12CCN(C1(C)CCN(C(=O)c3c(C)ncnc3C)CC1)CC2
not listed: [1] | [8]
inactive: all other assays above

CCc1cc(C2=C(C(=O)O)N(c3ccccc3C(F)(F)F)S(=O)(=O)c3ccccc32)cc2c1OCO2
active: [7] 95.5 µM
not listed: [1] | [2] | [8]
inactive: all other assays above

N[C@@H](Cc1c[nH]c2ccccc12)C(=O)O
inactive: [3] | [9] | [4] | [5] | [6] | [7]

C#CC(O)C(CC)CCCC (centres undefined)
not listed: [1] | [2] | [10]
inactive: all other assays above
